Assay results from PubChem BioAssay AID1159580 (chemical genetic matrix, 2015).
In all, about 5,500 compounds went through this assay and about 2,000 (36%) were called active. About 18% were inconclusive and are not listed. Rule as the data show it: active = normalized growth mostly below about 0.91 (no sharp cut-off); inconclusive = no clear call, values can overlap the other calls; inactive = mostly above about 0.92. This is one part of the list.

Assay: chemical genetic growth profiling, strain panel (AID 1159580);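 also: tested at 20 µM; growth read once vehicle control cultures reached saturation at 30 °C; 1 = growth at the plate median or of vehicle wells; lower values mean less growth of the strain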
Settings: S. cerevisiae deletion strains, growth OD
[1] = locus YAR019C, strain CDC15, hits give low values
[2] = locus YBL105C, strain PKC1, hits give low values
[3] = locus YBR135W, strain CKS1, hits give low values
[4] = locus YBR136W, strain MEC1, hits give low values
[5] = locus YBR160W, strain CDC28, hits give low values
[6] = locus YDL017W, strain CDC7, hits give low values
[7] = locus YDL028C, strain MPS1, hits give low values
[8] = locus YDL101C, strain DUN1, hits give low values
[9] = locus YDL108W, strain KIN28, hits give low values
[10] = locus YDL132W, strain cdc53, hits give low values
[11] = locus YDL214C, strain PRR2, hits give low values
[12] = locus YDR052C, strain DBF4, hits give low values
[13] = locus YDR054C, strain cdc34, hits give low values
[14] = locus YDR226W, strain ADK1, hits give low values
[15] = locus YDR477W, strain SNF1, hits give low values
[16] = locus YER123W, strain YCK3, hits give low values
[17] = locus YER133W, strain GLC7, hits give low values
[18] = locus YFL009W, strain cdc4, hits give low values
[19] = locus YFL029C, strain CAK1, hits give low values
[20] = locus YFR003C, strain YPI1, hits give low values
[21] = locus YFR019W, strain FAB1, hits give low values
[22] = locus YFR028C, strain CDC14, hits give low values
[23] = locus YGR040W, strain KSS1, hits give low values
[24] = locus YGR052W, strain FMP48, hits give low values
[25] = locus YGR092W, strain DBF2, hits give low values
[26] = locus YHR030C, strain SLT2, hits give low values
[27] = locus YHR079C, strain IRE1, hits give low values
[28] = locus YHR082C, strain KSP1, hits give low values
[29] = locus YHR205W, strain SCH9, hits give low values
[30] = locus YIL147C, strain SLN1, hits give low values
[31] = locus YJL095W, strain BCK1, hits give low values
[32] = locus YJL128C, strain PBS2, hits give low values
[33] = locus YJL157C, strain FAR1, hits give low values
[34] = locus YJR016C, strain ILV3, hits give low values
[35] = locus YJR066W, strain TOR1 (second series), hits give low values
[36] = locus YJR066W, strain TOR1, hits give low values
[37] = locus YKL048C, strain ELM1, hits give low values
[38] = locus YKL067W, strain YNK1, hits give low values
[39] = locus YKL101W, strain HSL1, hits give low values
[40] = locus YKL193C, strain SDS22, hits give low values
[41] = locus YKL203C, strain TOR2, hits give low values
[42] = locus YLR113W, strain HOG1, hits give low values
[43] = locus YLR133W, strain CKI1, hits give low values
[44] = locus YLR403W, strain SFP1, hits give low values
[45] = locus YML070W, strain DAK1, hits give low values
[46] = locus YMR001C, strain CDC5, hits give low values
[47] = locus YMR205C, strain PFK2 (second series), hits give low values
[48] = locus YMR277W, strain FCP1, hits give low values
[49] = locus YNL006W, strain LST8, hits give low values
[50] = locus YNL020C, strain ARK1, hits give low values
[51] = locus YNL161W, strain CBK1, hits give low values
[52] = locus YNL183C, strain NPR1, hits give low values
[53] = locus YNL207W, strain RIO2, hits give low values
[54] = locus YNL222W, strain SSU72, hits give low values
[55] = locus YNL307C, strain MCK1 (second series), hits give low values
[56] = locus YOL078W, strain AVO1, hits give low values
[57] = locus YOL136C, strain PFK27, hits give low values
[58] = locus YOR061W, strain CKA2, hits give low values
[59] = locus YOR119C, strain RIO1, hits give low values
[60] = locus YOR231W, strain MKK1, hits give low values
[61] = locus YOR329C, strain SCD5, hits give low values
[62] = locus YPL031C, strain PHO85, hits give low values
[63] = locus YPL153C, strain RAD53, hits give low values
[64] = locus YPL204W, strain HRR25, hits give low values
[65] = locus YPL209C, strain IPL1, hits give low values
[66] = locus YPL256C, strain CLN2, hits give low values
[67] = locus YPR025C, strain CCL1, hits give low values
[68] = locus YPR106W, strain ISR1, hits give low values
[69] = locus YPR111W, strain DBF20, hits give low values
[70] = strain NNK1, hits give low values
[71] = strain TSCII, hits give low values

Measured: normalized growth

O=C(N/N=C\c1cc(Cl)cc(Cl)c1O)c1ccccc1Oc1ccccc1
inactive: [1] 0.965 | [2] 0.967 | [3] 0.981 | [4] 0.964 | [5] 0.974 | [6] 0.975 | [7] 0.963 | [8] 0.981 | [9] 0.958 | [10] 0.955 | [11] 0.933 | [12] 0.97 | [13] 0.96 | [14] 0.966 | [15] 0.945 | [16] 0.882 | [17] 0.949 | [18] 0.958 | [19] 0.953 | [20] 0.961 | [21] 0.946 | [22] 0.962 | [23] 0.934 | [24] 0.929 | [25] 0.885 | [26] 0.855 | [27] 0.917 | [28] 0.916 | [29] 0.844 | [30] 0.967 | [31] 0.871 | [32] 0.921 | [33] 0.939 | [34] 0.974 | [35] 0.939 | [36] 0.933 | [37] 0.895 | [38] 0.901 | [39] 0.89 | [40] 0.965 | [41] 0.969 | [43] 0.926 | [44] 0.925 | [45] 0.891 | [46] 0.961 | [47] 0.913 | [48] 0.971 | [49] 0.982 | [50] 0.906 | [51] 0.971 | [52] 0.88 | [53] 0.945 | [54] 0.971 | [55] 0.906 | [56] 0.975 | [57] 0.913 | [58] 0.905 | [59] 0.922 | [60] 0.91 | [61] 0.976 | [62] 0.938 | [63] 0.924 | [64] 0.919 | [65] 0.982 | [67] 0.966 | [68] 0.968 | [69] 0.952 | [70] 0.959 | [71] 0.967
active: [42] 0.722 | [66] 0.818

CC(C)(C)c1ccc(C(=O)N/N=C\c2cc(Cl)cc(Cl)c2O)cc1
active: locus YAL013W, strain DEP1, hits give low values 0.909 | locus YBR229C, strain ROT2, hits give low values 0.832 | locus YCL061C, strain MRC1, hits give low values 0.818 | [8] 0.852 | locus YEL061C, strain CIN8, hits give low values 0.624 | locus YGR078C, strain PAC10, hits give low values 0.847 | [26] 0.452 | locus YHR087W, strain rtc3, hits give low values 0.872 | locus YJR043C, strain POL32, hits give low values 0.876 | locus YKL190W, strain CNB1, hits give low values 0.316 | locus YLR039C, strain RIC1, hits give low values 0.165 | locus YLR085C, strain ARP6, hits give low values 0.285 | locus YLR262C, strain YPT6, hits give low values 0.182 | locus YML094W, strain GIM5, hits give low values 0.645 | locus YMR219W, strain ESC1, hits give low values 0.83 | locus YNL128W, strain TEP1, hits give low values 0.377 | locus YNL153C, strain GIM3, hits give low values 0.826 | locus YNL298W, strain CLA4 (second series), hits give low values 0.642 | locus YNR030W, strain Alg12, hits give low values 0.617 | locus YPL241C, strain CIN2, hits give low values 0.428
inactive: locus YDR150W, strain NUM1, hits give low values 1.19 | locus YJR075W, strain HOC1, hits give low values 0.996 | locus YLR058C, strain SHM2 (second series), hits give low values 0.97 | locus YMR263W, strain SAP30, hits give low values 0.893 | locus YNL322C, strain KRE1, hits give low values 0.998 | locus YPL055C, strain LGE1, hits give low values 0.858 | locus YPR135W, strain CTF4, hits give low values 0.69

Nc1ccccc1C(=O)N/N=C\c1cc(Cl)cc(Cl)c1O
inactive: [1] 0.968 | [2] 0.958 | [3] 0.97 | [4] 0.962 | [5] 0.968 | [6] 0.963 | [7] 0.964 | [8] 0.97 | [9] 0.965 | [10] 0.954 | [11] 0.758 | [12] 0.959 | [13] 0.955 | [14] 0.957 | [15] 0.694 | [17] 0.76 | [18] 0.949 | [19] 0.966 | [20] 0.962 | [21] 0.838 | [22] 0.948 | [23] 0.777 | [28] 0.682 | [30] 0.963 | [32] 0.972 | [34] 0.976 | [36] 0.546 | [40] 0.967 | [44] 0.669 | [46] 0.956 | [48] 0.958 | [49] 0.967 | [51] 0.967 | [53] 0.948 | [54] 0.967 | [56] 0.969 | [61] 0.97 | [62] 0.688 | [65] 0.969 | [67] 0.967 | [68] 0.96 | [69] 0.946 | [70] 0.939 | [71] 0.962
active: [16] 0.435 | [24] 0.325 | [25] 0.13 | [26] 0.657 | [27] 0.485 | [29] 0.564 | [31] 0.425 | [33] 0.685 | [35] 0.404 | [37] 0.579 | [38] 0.649 | [39] 0.301 | [41] 0.65 | [42] 0.434 | [43] 0.586 | [45] 0.494 | [47] 0.527 | [50] 0.516 | [52] 0.43 | [55] 0.27 | [57] 0.588 | [58] 0.491 | [59] 0.696 | [60] 0.393 | [63] 0.583 | [64] 0.655 | [66] 0.456
